Reference: PubChem BioAssay AID2013 (Sanford-Burnham Center for Chemical Genomics, 2009)
Among all 290,000 compounds or so, about 370 (0.13%) were called active. Many of the other results were omitted from the sample, so actives are more common in it than they were. Entries with a potency or affinity are not part of this list. Values without a mark were called inactive.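 Rule for the calls: active = spots per cell inhibited over 60%, with over 100 cells counted and total cytoplasm intensity under 500,000; inconclusive = wells with under 100 cells, flagged as likely toxic; inactive = the rest.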

Each compound was assayed against G-protein coupled receptor 55 (Homo sapiens) (UniProt Q9Y2T6) (assay: GPR55 antagonists blocking LPI-driven arrestin recruitment, primary screen, imaging, U2OS, beta-arrestin-GFP, LPI agonist (AID 2013;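 note: U2OS cells stably carrying GPR55 and arrestin-GFP stimulated by 5 µM LPI near EC80; imaged beta-arrestin-GFP aggregate spots per cell after agonist stimulation; plate controls were LPI-stimulated DMSO wells for no effect and DMSO wells without LPI for full effect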)). Conditions: U2OS GPR55 beta-arrestin-GFP translocation imaging, LPI antagonism; at 10 µM; stronger effect = higher value.
Chain of G-protein coupled receptor 55 (Homo sapiens) (Q9Y2T6 whole entry, looked up): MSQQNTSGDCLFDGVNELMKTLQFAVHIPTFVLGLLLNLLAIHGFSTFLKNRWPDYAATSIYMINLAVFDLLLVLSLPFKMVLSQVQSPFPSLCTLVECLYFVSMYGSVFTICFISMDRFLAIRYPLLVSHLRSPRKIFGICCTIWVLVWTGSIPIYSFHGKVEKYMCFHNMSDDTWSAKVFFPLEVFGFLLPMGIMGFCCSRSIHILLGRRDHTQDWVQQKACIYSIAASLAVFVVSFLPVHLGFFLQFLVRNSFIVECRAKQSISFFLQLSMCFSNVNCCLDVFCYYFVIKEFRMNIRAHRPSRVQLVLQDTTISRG

Row | Compound | inhibition
1 | C=CCOc1c(CNc2cccc(C(=O)O)c2)cccc1OC | 4.5%
2 | CC(C)(C)c1nn(-c2ccccc2)c2[nH]c(=O)c(CNc3ccc4c(c3)OCCO4)cc12 | 16.1%
3 | CC(=O)N1CCOc2ccc(S(=O)(=O)N3CCC(C)CC3)cc21 | 7.2%
4 | COc1ccc(-c2csc(Nc3ccc(S(N)(=O)=O)cc3)n2)cc1 | 4.6%
5 | O=C(COc1cccc(C(F)(F)F)c1)N1CCN(c2ccc(O)cc2)CC1 | -7.2%
6 | CC1(c2ccc([N+](=O)[O-])cc2)CC(C)(C)N(C(=O)c2ccccc2)c2ccccc21 (stereo not drawn) | 11.2%
7 | C/C(=N\Nc1nc2ccccc2s1)c1ccc2c(c1)OCO2 | 11.7%
8 | Cc1nc(N2CCN(C(=O)c3ccco3)CC2)c2c3c(sc2n1)CCC3 | 46.7%
9 | Cc1ccc(NC(=O)Nc2cc(Cl)ccc2C2COC(=O)C2=N)cc1 (stereo not drawn) | 7.5%
10 | O=C(NCc1ccco1)C1(c2ccc(Br)cc2)CCCC1 | 1.4%
11 | C1CN(c2nc(N3CCOCC3)nc(N3CCOCC3)n2)CCO1 | 8.7%
12 | O=C(NC1CCCN(c2ccc(C(F)(F)F)cn2)C1)c1cc(Cl)ccc1F (stereo not drawn) | 9.1%
13 | CC1=CC(C)(C)N2C(=O)C3(NCCc4c3[nH]c3ccccc43)c3cccc1c32 (stereo not drawn) | 18.2%
14 | O=C(NCc1ccc2c(c1)OCO2)c1nc(Cn2cc([N+](=O)[O-])cn2)no1 | -20%
15 | CN(c1ccccc1)S(=O)(=O)c1ccc(NC(=O)C2CCCCC2C(=O)O)cc1 (stereo not drawn) | 45.5%
16 | CCOc1ccc(-n2nc3c(=O)[nH]nc(C)c3c2C)cc1 | 7.8%
17 | COc1ccc(-n2ncc(C(=O)NC3CC3)c2C2CCN(C(=O)OC(C)(C)C)CC2)cc1 | 12.4%
18 | Cc1ccccc1NC(=S)N(CCCN1CCOCC1)Cc1cccs1 | 54.6%
19 | C#CCn1c(CCNC(=O)c2ccco2)nc2ccccc21 | -12.6%
20 | COC(=O)[C@H](Cc1ccccc1)NC(=O)N1CCCCC1C (stereo partly drawn) | 11.9%
21 | COc1cc(C(=O)NNC(=O)NC2CCCCC2)cc(OC)c1OC | 8.5%
22 | Cc1ccc(C)c(NC(=S)N2CCC(NC(=O)c3ccccc3)CC2)c1 | 2.1%
23 | O=C(CNC(=S)N(Cc1ccc(F)cc1)C1CCCCC1)NCCN1CCOCC1 | 12.3%
24 | O=C1CC(C(=O)O)(c2ccccc2)c2cccc(F)c21 (stereo not drawn) | -1.7%

Row | Compound | inhibition
25 | Cn1c(=O)n(C/C=C/c2ccccc2)c(=O)c2c1nc1n2CCCN1Cc1ccccc1 | 12.5%
26 | O=C(O)c1ccc(C2(c3ccc(C(=O)O)cc3)OC(=O)c3ccccc32)cc1 | -10.8%
27 | c1ccc2c(-c3ccncc3)c[nH]c2c1 | -22.9%
28 | CC(=O)Nc1ccc(Nc2nc(C(F)(F)F)nc3c2nnn3Cc2ccccc2Cl)cc1 | -4.9%
29 | COc1cc(NC(=O)c2cc(C)no2)cc(OC)c1OC | 3.4%
30 | CCOC(=O)c1c(CN(C)C)n(-c2ccccc2)c2cc(Br)c(O)cc12 | 3.4%
31 | O=C1c2ccccc2C(=O)C2OC12 (stereo not drawn) | 12.7%
32 | Cc1ccc(C(C)C)c(OCC(O)CN2CCc3ccccc3C2)c1 (stereo not drawn) | 2.1%
33 | CC(C)(C)C1=CC=C(C(C)(C)C)C(=O)C1=O | -11.4%
34 | O=C(Nc1cccc(F)c1)NC1CCN(Cc2ccccc2)CC1 | 6%
35 | CCOC(=O)c1c(-c2ccccc2)oc2ccc(O)cc12 | -6%
36 | CNC(=O)c1ncoc1-c1ccc(Cl)cc1 | 12.3%
37 | C=CCN1C(=O)SC(Cc2cccc(OC)c2O)C1=O (stereo not drawn) | -4.5%
38 | O=[N+]([O-])CC(=Nc1ccc(F)cc1)N/N=C\c1oc(O)c2ccccc12 | 15.6%
39 | N=c1n(CC(=O)c2ccc([N+](=O)[O-])cc2)c2ccccc2n1Cc1ccccc1Cl | 8.7%
40 | CCCc1ccc(Oc2c(-c3ccc(O)c(C)c3O)n[nH]c2C)cc1 | 1%
41 | COc1cc2nc(SCC(N)=O)n(CCC3=CCCCC3)c(=O)c2cc1OC | -6.5%
42 | O=C(Nc1ccc(F)cc1)NC1(C(=O)NCc2ccco2)CCCCC1 | 5.6%
43 | COc1ccccc1/C=C(/C#N)C(=O)O | 7%
44 | c1ccc(-c2noc(CSc3nnc(Cc4cccs4)n3-c3ccccc3)n2)cc1 | 0.4%
45 | COc1ccc(NC(=O)Cc2c(Cl)cccc2Cl)cn1 | 9%
46 | Oc1ccc(Nc2nc(-c3ccccc3F)nc3ccccc23)cc1 | 7.7%
47 | Cc1ccc(CN2CCN(/N=C/C(Br)=C\c3ccccc3)CC2)cc1 | -12%
48 | S=C(Nc1ccccc1Oc1ccccc1)Nc1cccc(Cl)c1Cl | -5.2%

Row | Compound | inhibition
49 | CC(=O)N1CCN(c2ccc(NC(=O)c3ccc([N+](=O)[O-])cc3Cl)cc2)CC1 | 3.5%
50 | COc1ccc([N+](=O)[O-])cc1N(CC(=O)NCCC1=CCCCC1)S(C)(=O)=O | 0.4%
51 | CCCCC1(CC(=O)OC)C(=O)N(c2ccccc2)N(c2ccccc2)C1=O | -3.2%
52 | CC(=O)N1CCN(S(=O)(=O)c2ccc(C)cc2)C1c1ccc(N(C)C)cc1 (stereo not drawn) | 3.3%
53 | Clc1nc(CN2CCCCC2)nc2sc3c(c12)CCCC3 | 61.4% (active)
54 | Cc1nc(N2CCN(C(=O)c3cccs3)CC2)c2c3c(sc2n1)CCCC3 | 36.3%
55 | Cc1ccc(N(CC(O)CON=C2c3ccccc3-c3ccccc32)S(C)(=O)=O)cc1 (stereo not drawn) | 2.5%
56 | COC(=O)C1=CC(C(=O)c2cccs2)=NN(c2ccc(OC)cc2)C1C(=O)OC (stereo not drawn) | 7.5%
57 | CC(C)NC(=O)C(=O)c1cn(C)c2ccccc12 | -10.8%
58 | COc1ccc(OC)c(CNc2c(C=O)c(=O)[nH]c3ccccc23)c1 | 1.2%
59 | O=C(O)c1cc(NS(=O)(=O)c2ccc(NCc3ccccc3)c([N+](=O)[O-])c2)cc(C(=O)O)c1 | 58.9%
60 | N=c1c2c(-c3ccccc3)c(-c3ccccc3)n(Cc3ccco3)c2ncn1Cc1ccccc1 | 70.9% (active)
61 | CC(=O)C1=C(C)NC(SCC(=O)c2ccccc2)=C(C#N)C1c1ccco1 (stereo not drawn) | 16.3%
62 | COc1cccc(N(C(=O)c2cccs2)c2nc3ccccc3s2)c1 | 0.2%
63 | Cc1ccc(NC(=O)c2cc(S(=O)(=O)N3CCc4ccccc43)cn2C)cc1 | 6.1%
64 | Cc1cc(NC(=O)C2C3C(=O)N(Cc4ccc(Cl)cc4)C(C(=O)NC4CCCCC4)C34C=CC2(C)O4)no1 (stereo not drawn) | 9.6%
65 | O=C(O)CSc1nc2ccccc2n1-c1ccccc1 | 6.1%
66 | Cc1ccc(NC2(C(F)(F)F)N=C(c3ccccc3)NC2=O)nc1 (stereo not drawn) | 87% (active)
67 | Cc1csc(SCC(=O)Nc2sccc2C(N)=O)n1 | 2.4%
68 | Cc1cccc(C)c1-n1cccc1/C=C1\SC(=S)N(c2cccc(C(=O)O)c2)C1=O | 21.8%
69 | O=C1CC(SC(=Nc2ccccc2)Nc2ccccc2)C(=O)N1c1cccc(Cl)c1 (stereo not drawn) | 17.2%
70 | Cc1sc(NC(=O)c2cc(-c3ccc(Cl)cc3)nc3ccccc23)c(C(N)=O)c1C | 28.7%
71 | COc1ccc(OC)c(-c2csc(N(CC3CCCO3)C(=O)C3CCCCC3)n2)c1 (stereo not drawn) | 82.9% (active)
72 | Cc1ccc2cccc(Oc3ncnc4scc(-c5ccccc5)c34)c2n1 | 77.9% (active)

Row | Compound | inhibition
73 | COC(=O)C1=C(C)N(Cc2ccccc2)C(=NCc2cc(OC)c(OC)c(OC)c2)N[C@H]1c1cccc(F)c1 | 8.9%
74 | O=C(NCCN1CCNC1=O)C1CCC(=O)N(Cc2cccc(C(F)(F)F)c2)C1 (stereo not drawn) | -10.6%
75 | Cc1cccc(N(C)C(=O)c2cc(S(=O)(=O)N3CCc4ccccc43)cn2C)c1 | 8.9%
76 | COc1ccc(S(=O)(=O)NN(C)C)cc1N(C)S(=O)(=O)c1ccc(Cl)cc1 | 9.7%
77 | COc1ccccc1Nc1nc(N)nc(-c2cc3ccccc3o2)n1 | 8.7%
78 | COc1cccc(NC(=O)COC(=O)CC(NC(N)=O)c2ccc(Cl)cc2)c1 (stereo not drawn) | -13.8%
79 | CC1(c2ccccc2)CC(C)(C)N(C(=O)c2cc([N+](=O)[O-])cc([N+](=O)[O-])c2)c2ccccc21 (stereo not drawn) | 64.4% (active)
80 | O=C(OCn1ncc(Cl)c(Cl)c1=O)c1ccc(F)cc1 | 1.3%
81 | Cc1ccc(N2C(=O)CSC23C(=O)Nc2ccccc23)cc1 (stereo not drawn) | 17.5%
82 | Cc1ccc(CNC(=O)C(NS(=O)(=O)c2ccc3nc(C)sc3c2)C(C)C)cc1 (stereo not drawn) | 3.8%
83 | Cc1cc(Nc2ccc(Cl)cc2)nc(NCc2ccccc2)n1 | 13.1%
84 | O=C(CCn1ccnc1)Nc1cc(Cl)ccc1O | 4.7%
85 | CC(C)c1ccc(CN2C(=O)NC3(CCCCCC3)C2=O)cc1 | 4.2%
86 | CCCn1cc(CN2CCC(n3nccc3NC(=O)c3ccc4c(c3)OCO4)CC2)c(C)n1 | 6%
87 | CC(C)CC1(C)NC(=O)N(Cc2cc([N+](=O)[O-])cc3c2OCOC3)C1=O (stereo not drawn) | -6.2%
88 | CCn1cc(CN2CCC(C(=O)Nc3ccc(Oc4ccccc4)nc3)CC2)cn1 | 17%
89 | CC(C)CNC(=O)CC(c1ccccc1)c1ccccc1 | -4.4%
90 | N#CC(C#N)=C1C=C2C=C(N3CCCCCC3)CCC2CC1 (stereo not drawn) | 23.3%
91 | Cn1c(CSCc2ccccc2Cl)n[nH]c1=S | -17.8%
92 | CC1CCN(C(=O)c2ccc([N+](=O)[O-])o2)CC1 | 5.5%
93 | COc1ccc(S(=O)(=O)N2CCCOC2CNC(=O)C(=O)NCc2cccnc2)cc1 (stereo not drawn) | 13.9%
